Results on 26 compounds are retold here after PubChem BioAssay (EPA / NIEHS).

Common to all, as to conditions: primary human lung fibroblasts
Read-out in assay [1]: Interleukin-8 (IL8), CXCL8 (gene 3576)
Nature of the assay: BSK_MyoF_IL8: BioMAP Diversity Plus: MyoF Assay for Interleukin-8 (IL8) Biomarker Activity (AID 2284261). The method in brief:
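IL-8 quantified by ELISA after 24 h compound exposure of primary human lung fibroblasts. SRB staining of parallel cultures flagged cytotoxicity; DMSO served as baseline.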

Read-out in the next assay: Decorin, DCN (gene 1634)
As to the kind of experiment: BSK_MyoF_Decorin: BioMAP Diversity Plus: MyoF Assay for Decorin Biomarker Activity (AID 2284265). The method in brief:
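Decorin protein was quantified by ELISA 24 h after chemical addition to primary human lung fibroblasts and analysed as increase over DMSO. Cytotoxicity was tracked in parallel cultures by SRB total-protein staining read at 560 nm.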

Assay [2] can be described thus: BSK_MyoF_SRB: Viability Assessment in the BioMAP Diversity Plus: MyoF Assay (AID 2284267).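 Note: total protein by SRB absorbance in parallel cultures as cytotoxicity measure; cells assessed 24 h after compound addition.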 The method in brief: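 Confluent human lung fibroblasts were exposed to test chemicals for 24 h. Parallel wells were then fixed in 10% TCA, stained with 0.1% sulforhodamine B and measured at 560 nm. DMSO served as baseline for curve fitting.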
Read-out in assay [3]: Matrix Metallopeptidase 1 (MMP1), MMP1 (gene 4312)
As to the kind of experiment: BSK_MyoF_MMP1: BioMAP Diversity Plus: MyoF Assay for Matrix Metallopeptidase 1 (MMP1) Biomarker Activity (AID 2284268). The method in brief:
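Human lung fibroblasts (MyoF system) exposed to chemical for 24 h in 96-well format; MMP1 biomarker quantified by ELISA, with activity fitted in the positive direction relative to DMSO baseline.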

Activity calls are given as the source filed them. Rule for the calls: active = hit-call score of the fitted dose curve at least 0.9, where 1 is the maximum; inactive = score below 0.9.

With `c1ccc2sc(SSN3CCOCC3)nc2c1`, the outcome was “inactive” in assay [1] and “inactive” with Decorin, DCN (gene 1634). The AC50 in assay [2] was 31.5 µM (active); in assay [3] it was 4.91 µM (active).

As to `CC(C)CCCCCOC(=O)CS`, the outcome in assay [1] is “inactive”; with Decorin, DCN (gene 1634) it was “inactive”; in assay [2], “inactive”; in assay [3], “inactive”.

In the case of `CCOC(=O)C1=NOC(c2ccccc2)(c2ccccc2)C1`, the outcome in assay [1] was “inactive”; in the assay with Decorin, DCN (gene 1634), “inactive”; in assay [2] it was “inactive”; in assay [3], “inactive”.

Take `CC(C)[N+](C)(CCOC(=O)C1c2ccccc2Oc2ccccc21)C(C)C`: the outcome is “inactive” in assay [1]; “inactive” with Decorin, DCN (gene 1634); “inactive” in assay [2]; “inactive” in assay [3].

Take `CCOC(=O)/C=C\C(=O)OCC`: the outcome in assay [1] is “inactive”; with Decorin, DCN (gene 1634) it was “inactive”; in assay [2] it was “inactive”; in assay [3], “inactive”.

Take `O=C(Oc1ccccc1)c1ccccc1C(=O)Oc1ccccc1`: the outcome was “inactive” in assay [1]; “inactive” with Decorin, DCN (gene 1634); “inactive” in assay [2]; “inactive” in assay [3].

Consider `CC(Cl)COP(=O)(OCC(C)Cl)OCC(C)Cl` (centres undefined), for which the outcome in assay [1] was “inactive”; in the assay with Decorin, DCN (gene 1634) it was “inactive”; in assay [2] it was “inactive”; in assay [3] it was “inactive”.

In the case of `Cc1c(O)cccc1O`, the outcome in assay [1] was “inactive”; with Decorin, DCN (gene 1634) it was “inactive”; in assay [2], “inactive”; in assay [3], “inactive”.

`CC1=CC=C(C(C)C)CC1`: the outcome in assay [1] was “inactive”; in the assay with Decorin, DCN (gene 1634), “inactive”; in assay [2], “inactive”; in assay [3] it was “inactive”.

For `O=C1CCCCCCCCCCCN1`, the outcome in assay [1] was “inactive”; with Decorin, DCN (gene 1634), “inactive”; in assay [2], “inactive”; in assay [3], “inactive”.

Turning to `c1ccc2c(c1)[nH]c1ccccc12`, the outcome was “inactive” in assay [1]; “inactive” with Decorin, DCN (gene 1634); “inactive” in assay [2]; “inactive” in assay [3].

In the case of `CCCCCCC=O`, the outcome in assay [1] is “inactive”; in the assay with Decorin, DCN (gene 1634), “inactive”; in assay [2], “inactive”; in assay [3], “inactive”.

In the case of `CCOC(=O)C1=NN(c2ccc(Cl)cc2Cl)C(C)(C(=O)OCC)C1` (centres undefined), the outcome was “inactive” in assay [1]; “inactive” in the assay with Decorin, DCN (gene 1634); “inactive” in assay [2]; “inactive” in assay [3].

Turning to `COC(OC)(C(=O)c1ccccc1)c1ccccc1`, the outcome in assay [1] was “inactive”; with Decorin, DCN (gene 1634), “inactive”; in assay [2] it was “inactive”; in assay [3], “inactive”.

Take `CCN1CN(CC)CN(CC)C1`: the outcome in assay [1] was “inactive”; with Decorin, DCN (gene 1634) it was “inactive”; in assay [2], “inactive”; in assay [3], “inactive”.

For `C=CC(=O)OCCCCCCOC(=O)C=C`, the outcome is “inactive” in assay [1] and “inactive” in the assay with Decorin, DCN (gene 1634). Moreover, the values for the concentration at half-maximal activity (AC50) in assay [2] and in assay [3] were 20 µM (active) and 4.83 µM (active), respectively.

Regarding `CCCCCCOC(=O)CCCCC(=O)OCCCCCC`, the outcome in assay [1] is “inactive”; with Decorin, DCN (gene 1634), “inactive”; in assay [2] it was “inactive”; in assay [3], “inactive”.

For the compound `CCNc1nc(NC(C)(C)C)nc(OC)n1`, the outcome is “inactive” in assay [1]; “inactive” with Decorin, DCN (gene 1634); “inactive” in assay [2]; “inactive” in assay [3].

Regarding `CCCCCC1=CCCC1=O`, the outcome in assay [1] was “inactive”; with Decorin, DCN (gene 1634), “inactive”; in assay [2], “inactive”; in assay [3], “inactive”.

On to `C=CC(=O)NC(C)(C)C`, for which the outcome in assay [1] is “inactive”; in the assay with Decorin, DCN (gene 1634), “inactive”; in assay [2], “inactive”; in assay [3], “inactive”.

As to `C=CCCCCCCCCC=O`, the outcome in assay [1] is “inactive”; with Decorin, DCN (gene 1634) it was “inactive”; in assay [2], “inactive”; in assay [3], “inactive”.

Regarding `Clc1cc(Cl)c(Cl)c(Cl)c1Cl`, the outcome was “inactive” in assay [1] and “inactive” with Decorin, DCN (gene 1634). In addition, the values for the AC50 in assay [2] and in assay [3] were 20 µM (active) and 23.2 µM (active), respectively.

Regarding `CC1(C)CC(O)CC(C)(C)N1[O]`, the outcome in assay [1] was “inactive”; with Decorin, DCN (gene 1634), “inactive”; in assay [2] it was “inactive”; in assay [3], “inactive”.

As for `CCCCCCCCC(CO)CCCCCC` (centres undefined), the outcome is “inactive” in assay [1]; “inactive” in the assay with Decorin, DCN (gene 1634); “inactive” in assay [2]; “inactive” in assay [3].

For `Oc1c(Cl)cc(Cl)c(Cl)c1Cl`, the result in assay [1] and in assay [3] was inactive. Besides, the AC50 was 37.4 µM (active) in the assay with Decorin, DCN (gene 1634) and 26.6 µM (active) in assay [2].

With `COc1ccc(C(=O)c2ccccc2)c(O)c1`, the outcome in assay [1] is “inactive”; with Decorin, DCN (gene 1634), “inactive”; in assay [2] it was “inactive”; in assay [3] it was “inactive”.

In general, AC50 refers to the concentration giving half of the maximal activity seen.
